According to PubChem BioAssay (EPA / NIEHS):
The source made the active and inactive calls. Rule for the calls: active = hit-call score of the fitted dose curve at least 0.9, where 1 is the maximum; inactive = score below 0.9.

How the values were obtained:
[1] = molecular target: CCAAT/enhancer-binding protein beta (Homo sapiens) (UniProt P17676); assay: ATG_C_EBP_CIS: Attagene CIS-FACTORIAL HepG2 Assay for human CCAAT/Enhancer Binding Protein (C/EBP) beta (AID 2282927); conditions: HepG2 Attagene cis-factorial transcription factor reporter; actives raise or lower the signal
Chain of CCAAT/enhancer-binding protein beta (Homo sapiens) (P17676 whole entry, looked up): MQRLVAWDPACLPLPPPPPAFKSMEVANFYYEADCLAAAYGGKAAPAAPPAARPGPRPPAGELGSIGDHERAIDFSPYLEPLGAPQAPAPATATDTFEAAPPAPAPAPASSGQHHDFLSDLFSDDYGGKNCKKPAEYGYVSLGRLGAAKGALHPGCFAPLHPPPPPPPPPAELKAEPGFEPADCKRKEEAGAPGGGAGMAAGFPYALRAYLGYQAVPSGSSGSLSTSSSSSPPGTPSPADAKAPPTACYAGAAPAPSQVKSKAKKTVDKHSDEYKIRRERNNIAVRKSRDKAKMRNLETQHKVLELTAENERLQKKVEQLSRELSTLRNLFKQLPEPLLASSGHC
Method in brief: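 Endogenous transcription factor activity in human liver HepG2 cells is inferred from induction of a CEBPB-linked reporter mRNA. Exposure lasts 24 h; activity is fitted in both directions relative to DMSO.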

[2] = ATG_DR4_LXR_CIS: Attagene CIS-FACTORIAL HepG2 Assay for human Liver X Receptor (LXR), DR4 submotif (AID 2282929); conditions: HepG2 Attagene DR4 cis-reporter, mRNA transcription; actives raise or lower the signal
Method in brief: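 DR4 cis-reporter in HepG2, 24 h exposure. Detection: RT-PCR, 6-FAM labelling, CE fragment analysis. Endpoint fitted bidirectionally, DMSO = baseline.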

[3] = molecular target: Aryl hydrocarbon receptor (Homo sapiens) (UniProt P35869); assay: ATG_Ahr_CIS: Attagene CIS-FACTORIAL HepG2 Assay for human Aryl Hydrocarbon Receptor (Ahr) (AID 2282930); conditions: HepG2 AhR cis-factorial reporter transcription; actives raise or lower the signal
Chain of Aryl hydrocarbon receptor (Homo sapiens) (P35869 whole entry, looked up): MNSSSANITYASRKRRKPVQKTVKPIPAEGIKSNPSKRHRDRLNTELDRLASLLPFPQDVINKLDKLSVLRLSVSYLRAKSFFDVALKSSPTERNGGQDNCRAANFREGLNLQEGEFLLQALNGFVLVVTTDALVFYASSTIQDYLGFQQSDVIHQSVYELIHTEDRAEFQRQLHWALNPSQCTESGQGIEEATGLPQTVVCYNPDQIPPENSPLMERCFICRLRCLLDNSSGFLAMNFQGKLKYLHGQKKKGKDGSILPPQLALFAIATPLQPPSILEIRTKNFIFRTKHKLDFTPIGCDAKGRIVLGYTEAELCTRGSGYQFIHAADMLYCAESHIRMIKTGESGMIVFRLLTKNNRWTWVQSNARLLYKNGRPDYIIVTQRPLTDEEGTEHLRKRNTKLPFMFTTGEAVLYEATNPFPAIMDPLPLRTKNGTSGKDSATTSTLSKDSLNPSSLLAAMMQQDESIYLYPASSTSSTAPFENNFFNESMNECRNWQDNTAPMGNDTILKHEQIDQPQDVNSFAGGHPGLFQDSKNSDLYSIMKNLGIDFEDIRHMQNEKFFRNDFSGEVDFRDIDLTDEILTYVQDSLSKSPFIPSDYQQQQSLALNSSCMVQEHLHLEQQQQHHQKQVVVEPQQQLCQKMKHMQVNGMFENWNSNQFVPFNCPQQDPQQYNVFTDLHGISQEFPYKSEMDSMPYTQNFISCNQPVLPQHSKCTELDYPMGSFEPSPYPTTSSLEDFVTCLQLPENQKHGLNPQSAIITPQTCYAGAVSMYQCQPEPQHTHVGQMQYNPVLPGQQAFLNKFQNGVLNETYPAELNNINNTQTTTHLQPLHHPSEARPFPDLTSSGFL
Method in brief: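 Transient MRTU transfection of HepG2 → 24 h compound exposure → total RNA, oligo(dT) RT → PCR, 6-FAM extension, HpaI cut → CE fluorescence. DMSO = baseline; bidirectional curve fit.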

[4] = ATG_AP_1_CIS: Attagene CIS-FACTORIAL HepG2 Assay for human Activator Protein 1 (AP-1) (AID 2282931); conditions: HepG2 Attagene cis-factorial AP-1 reporter mRNA; actives raise or lower the signal
Method in brief: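 Cis-regulated reporter units transiently expressed in HepG2 report endogenous transcription-factor activity. Signal: reporter mRNA at 24 h, via RT-PCR and fluorescent capillary electrophoresis. Endpoint derived by bidirectional fitting, DMSO as negative control.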

[5] = ATG_BRE_CIS: Attagene CIS-FACTORIAL HepG2 Assay for human Bone Morphogenetic Protein (BMP) Response Element (BRE) (AID 2282933); conditions: HepG2 BMP response element reporter, Attagene transcription factor profiling; actives raise or lower the signal
Method in brief: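 Read-out: reporter mRNA induction quantified by RT-PCR and capillary electrophoresis after 24 h chemical exposure of transfected HepG2 cells. Endogenous factor activity on the BMP response element; gain or loss fitted against DMSO baseline.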

[6] = molecular target: Retinoic acid receptor alpha (Homo sapiens) (UniProt P10276); assay: ATG_DR5_RAR_CIS: Attagene CIS-FACTORIAL HepG2 Assay for human Retinoic Acid Receptor Alpha (RARE), DR5 submotif (AID 2282934); conditions: HepG2 Attagene cis-factorial RARE DR5 reporter, mRNA; actives raise or lower the signal;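 for AC50: reporter responds to endogenous RAR alpha beta and gamma in HepG2 not RARA alone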
Chain of Retinoic acid receptor alpha (Homo sapiens) (P10276 whole entry, looked up): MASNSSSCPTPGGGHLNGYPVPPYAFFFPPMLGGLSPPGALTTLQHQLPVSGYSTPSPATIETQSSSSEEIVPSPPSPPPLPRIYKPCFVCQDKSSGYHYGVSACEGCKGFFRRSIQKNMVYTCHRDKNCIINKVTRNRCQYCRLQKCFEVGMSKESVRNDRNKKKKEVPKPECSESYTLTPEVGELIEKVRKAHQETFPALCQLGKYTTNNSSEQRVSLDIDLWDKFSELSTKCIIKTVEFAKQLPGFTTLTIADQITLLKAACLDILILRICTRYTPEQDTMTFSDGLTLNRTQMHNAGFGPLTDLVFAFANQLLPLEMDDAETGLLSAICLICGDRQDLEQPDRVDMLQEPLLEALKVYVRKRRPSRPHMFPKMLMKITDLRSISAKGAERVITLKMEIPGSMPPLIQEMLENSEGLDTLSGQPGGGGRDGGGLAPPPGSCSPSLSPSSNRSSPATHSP
Method in brief: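 Transient MRTU transfection of HepG2; 24 h compound treatment; TriZol RNA, oligo(dT) RT, PCR, FAM labelling, capillary electrophoresis. Bidirectional fit vs DMSO. Endogenous TF activity at DR5 RARE.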

[7] = molecular target: Transcription factor E2F1 (Homo sapiens) (UniProt Q01094); assay: ATG_E2F_CIS: Attagene CIS-FACTORIAL HepG2 Assay for human E2F Transcription Factor 1 (AID 2282935); conditions: HepG2 Attagene cis-reporter, E2F reporter RNA transcripts; actives raise or lower the signal
Chain of Transcription factor E2F1 (Homo sapiens) (Q01094 whole entry, looked up): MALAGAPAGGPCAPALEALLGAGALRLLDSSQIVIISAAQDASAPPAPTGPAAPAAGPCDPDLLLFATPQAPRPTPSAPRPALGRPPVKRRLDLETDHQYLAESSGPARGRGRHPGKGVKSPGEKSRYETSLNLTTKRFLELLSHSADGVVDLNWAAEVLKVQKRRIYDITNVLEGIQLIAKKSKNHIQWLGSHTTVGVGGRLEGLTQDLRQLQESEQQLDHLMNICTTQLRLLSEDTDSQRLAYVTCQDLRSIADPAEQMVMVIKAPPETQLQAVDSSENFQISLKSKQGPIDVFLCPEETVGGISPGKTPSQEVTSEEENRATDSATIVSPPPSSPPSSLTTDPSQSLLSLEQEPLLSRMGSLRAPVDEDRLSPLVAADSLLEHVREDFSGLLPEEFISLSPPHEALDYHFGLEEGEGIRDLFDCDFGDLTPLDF
Method in brief: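 Cis-element reporter mRNA induction in transiently transfected HepG2, 24 h exposure. Activity fitted in both directions relative to DMSO negative control.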

[8] = ATG_CMV_CIS: Attagene CIS-FACTORIAL HepG2 Assay for human CMV (Internal Marker) (AID 2282928); conditions: HepG2 CMV promoter reporter, transcription factor profiling; actives raise or lower the signal;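 note: endpoint acts as a background internal control marker rather than a target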
Method in brief: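 HepG2 cells transiently transfected with multiple cis-regulated reporter units; 24 h compound exposure. Reporter mRNA quantified by RT-PCR, 6-FAM primer-extension labeling, HpaI digestion and capillary electrophoresis; bidirectional fitting against DMSO baseline.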

[9] = ATG_AP_2_CIS: Attagene CIS-FACTORIAL HepG2 Assay for human Activator Protein 2 (AP-2) (AID 2282932); conditions: HepG2 AP-2 cis-reporter, Attagene transcription factor profiling; actives raise or lower the signal
Method in brief: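 HepG2, transient MRTU transfection, cis-regulated reporters; 24 h compound exposure; RNA isolated, RT-PCR, 6-FAM labelling, HpaI digest, CE fluorescence. DMSO = negative control/baseline, bidirectional fit.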

Measured: AC50

C#CC1(O)CC[C@H]2[C@@H]3CCC4=CCCC[C@@H]4[C@H]3CC[C@@]21C (stereo partly specified)
inactive: [1] | [3] | [4] | [7]
active: [2] 1.24 µM | [5] 34 µM | [6] 49 µM

C=C(C)C(=O)OCCO
not listed: [6]
inactive: all other assays above

CC(C)(c1cc(Br)c(OCCO)c(Br)c1)c1cc(Br)c(OCCO)c(Br)c1
inactive: [3] | [5]
active: [1] 45.3 µM | [2] 15.6 µM | [6] 0.22 µM | [7] 36 µM

C[Si](C)O[Si](C)(C)O[Si](C)(C)O[Si](C)C
inactive: all assays above

CO[Si](OC)(OC)c1ccccc1
not listed: [6]
inactive: all other assays above

CCCCCCOc1cc(C)c(O)c(C)c1C
not listed: [6]
inactive: all other assays above

COc1cc(C)ccc1C(C)C
not listed: [7] | [9]
inactive: all other assays above

CCCC(C)CCC(C)=O (stereo unspecified)
inactive: all assays above

COc1ccc2nc(N)sc2c1
active: [3] 3.17 µM
not listed: [8]
inactive: all other assays above

CCOC(=O)NNc1nncc2ccccc12
not listed: [1]
inactive: all other assays above

Nc1ccc2cc3ccccc3cc2c1
not listed: [1]
inactive: all other assays above

[Cl][Nd]([Cl])[Cl]
not listed: [1]
inactive: all other assays above

CCCCCCCC/C=C\CCCCCCCC(=O)OCCO
active: [2] 50 µM | [4] 50 µM | [6] 59.4 µM
not listed: [1]
inactive: all other assays above

CC[C@H]1OC(=O)[C@H](C)[C@@H](O[C@H]2C[C@@](C)(OC)[C@@H](O)[C@H](C)O2)[C@H](C)[C@@H](O[C@@H]2O[C@H](C)C[C@H](N(C)C)[C@H]2O)[C@](C)(O)C[C@@H](C)C(=NOCOCCOC)[C@H](C)[C@@H](O)[C@]1(C)O
inactive: all assays above

CC/C=C\C/C=C\C/C=C\CCCCCCCC(=O)O
active: [2] 153 µM | [4] 161 µM
not listed: [7]
inactive: all other assays above

C(=CC=Nc1ccccc1)C=CNc1ccccc1
active: [3] 10.1 µM | [4] 100 µM
not listed: [1] | [6]
inactive: all other assays above

N[C@H]1C(O)O[C@H](CO)[C@H](O)[C@@H]1O (stereo partly specified)
not listed: [1]
inactive: all other assays above

CCCCCCCCCCCSCC(=O)O
active: [2] 48.8 µM | [6] 2.13 µM
inactive: all other assays above

CC1=NC(C)OC1C (stereo unspecified)
active: [8] 153 µM | [4] 100 µM
inactive: all other assays above

COC=O
inactive: all assays above
